SMARCA2 activ: SMARCA2 (BRM) function activators, primary screen, cell-based, luminescence, high throughput; activation, % at 9.1 µM; 370,000 tested, 1% active; MG213 cells, MMTV-luciferase reporter, dexamethasone, overnight; in the data active means activation above about 7.8%;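 further: 0% = vehicle wells and 100% = reference activator wells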
Wnt act: Wnt/beta-catenin pathway activators, primary screen, cell-based, plate reader, single point; Wnt/beta-catenin reporter cell assay, activator; activation, % at 9.35 µM; 300,000 tested, 1.2% active; AID 743398, 2014; in the data active means activation above about 30%, passing the limit was not always enough; inconclusive means no clear call, values can overlap the other calls;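 further: 0% = neutral control wells and 100% = positive control wells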
esBAF inh: Bmi1 luciferase reporter increase in mESCs, primary screen, esBAF inhibitor project, mouse ES cells, Bmi1 luciferase knock-in, single point. 24 h; 100% = twice the neutral-well signal. reporter increase, % at 12.5 µM. 350,000 tested, 2% active. AID 602393, 2012; in the data active means activation above about 40%; inconclusive means no clear call, values can overlap the other calls;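 further: 0% = median of the plate's neutral control wells and 100% = double that signal; a rise in the Bmi1 reporter signal indicates esBAF inhibition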
MITF TRPM1 HTS: activators of MITF-driven TRPM1 promoter reporter, primary screen, cell-based, SK-MEL-5, luciferase, single point. AID 588334, 2011. activation, % at 12.5 µM. SK-MEL-5 TRPM1-promoter luciferase, 24 h; % of positive control, neutral wells = 0. 300,000 tested, 0.75% active;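 active means mean activation of at least 80% with every replicate also reaching 80%; inconclusive means mean reaches 80% but some replicate falls short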;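 further: 0% = neutral control wells and 100% = parthenolide positive control wells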
HSF1 inh: HSF1 inhibitors in luciferase reporter cells, primary screen, cell-based, NIH3T3, luminescence | NIH3T3-HGL HSE-luciferase, MG132-induced, luminescence 8 h; active compounds read low | activity change, negative = inhibition, % at 7.5 µM (by protocol) | 300,000 tested, 0.77% active | AID 2098, 2009;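 active means more than half of replicate wells show activity change below -50%, luminescence cut by over half; inconclusive means some wells, but at most half, below -50%; inactive means no replicate well below -50%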;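 further: luciferase reports HSF-1 transcriptional activity via heat shock element; 0% = median of DMSO wells and -100% = zero luminescence signal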
HSF-1 act: HSF-1 activators, primary screen, NIH3T3-HGL cells, MG132 stress, luminescence, single point; NIH3T3-HGL HSF-1 luciferase reporter, 8 h; 100% = twice DMSO control signal; activation, % at 9 µM; 300,000 tested, 1.7% active; AID 504408, 2011;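 active means mean replicate activation of at least 50% with a set share of replicates each reaching 50%; inconclusive means only one of those two conditions met; inactive means mean below 50% and too few replicates reaching it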;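 further: 0% = median of the neutral control wells and 100% = twice that signal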
SMARCA2 act conf: SMARCA2 (BRM) function activators, confirmation, cell-based, luminescence, triplicate. shares compounds with SMARCA2 activ. AID 652260, 2013. 3,500 tested, 30% active. activation, % at 9.1 µM. MG213 cells, MMTV-luciferase with dexamethasone, overnight; MG213 cells expressing E1A, Rb sequestered; DMSO wells 0%, reference activator 100%;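 active means activation above its plate's cutoff, the mean activation of tested wells plus 3 SD, cut at about 7.9% in these data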
GAL4-VP16 Luc: GAL4-VP16 luciferase reporter activation, counter-screen for SMARCA2 (BRM) activator project, cell-based, pG5luc, luminescence, high throughput; HEK293 GAL4-VP16 pG5luc reporter; scaled: DMSO wells 0%, SAHA wells 100%; shares compounds with SMARCA2 activ; 3,500 tested, 41% active; AID 686939, 2013; activation, % at 9.1 µM;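 active means activation above the solvent-only control well mean plus 3 SD, averaged across control plates, cut at about 5.2% in these data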
The depositor's hits bear a star; u = inconclusive; x = not tested or not shown. Hits are enriched below; roughly 4.3% of the tested compounds scored in any of these assays.

SMILES | SMARCA2 activ | Wnt act | esBAF inh | MITF TRPM1 HTS | HSF1 inh | HSF-1 act | SMARCA2 act conf | GAL4-VP16 Luc
COc1ccc2oc(C(=O)CCC(=O)O)c(N)c2c1 | 0.0 | -0.9 | -5.5 | 3.6 | 1.8 | 4.0 | x | x
COc1ccc(CNC(=O)c2csc3c2CCCC3)cc1 | -1.1 | -2.4 | 4.7 | 5.5 | x | x | x | x
COc1ccc(Nc2nc(C)c(-c3ccccc3)s2)cc1 | 10.6* | x | x | 71.2 | x | x | 4.5 | 5.9*
Cc1ccc(-c2nnc(NC(=O)c3ccco3)s2)cc1 | 9.2* | 0.0 | -28.5 | 57.3 | 9.1 | 12.4 | 12.7* | 12.1*
C[C@H]1CN([C@@H](C)CO)C(=O)c2cccc(NC(=O)C3CCCCC3)c2O[C@H]1CN(C)Cc1ccc(-c2ccccc2)cc1 | x | x | 1.4 | x | x | x | x | x
C[C@H]1COc2cc(N3CCC[C@H]3CO)ccc2S(=O)(=O)N1 | 10.1* | -3.2 | x | x | x | x | -2.7 | -0.2
COc1ccccc1C(CNC(=O)c1ccc(S(=O)(=O)NCc2ccco2)cc1)N(C)C (stereo unspecified) | -4.1 | x | -7.9 | -6.1 | 7.7 | 26.6 | x | x
O=C1Cc2c([nH]c3ccc([N+](=O)[O-])cc23)-c2ccccc2N1 | 12.6* | -23.8 | x | -10.5 | x | x | 11.2* | -2.1
Cc1ccc(-c2nc(N/N=C/c3ccccc3[N+](=O)[O-])c3ccccc3n2)cc1 | 8.2* | x | 8.7 | 61.2 | 9.6 | 2.9 | 1.9 | 8.2*
CC(=O)N1[C@@H]2Cn3c(ccc(-c4ccccc4)c3=O)[C@H]1[C@@H](C(=O)N1CCN(C)CC1)[C@@H]2CO | x | x | -6.7 | x | x | x | x | x
C/C(CC(=O)Nc1cccc2c1CCCC2)=N\NC(=O)Cc1ccccc1 | -1.0 | 1.4 | 6.7 | -9.1 | 26.0 | 29.2 | x | x
COc1ccc(-n2c(C)c(C)c3c(NCCCO)ncnc32)cc1 | 10.7* | 5.9 | 39.9 | 31.7 | 5.8 | 14.3 | -0.4 | 5.4*
Nc1ccc2c(c1Cl)C(=O)c1ccc(N)c(Cl)c1C2=O | 10.2* | 23.9 | 41.1 | 12.5 | -0.1 | 4.9 | 23.4* | 5.2*
Cc1cccc(C(=O)O/N=C(\N)c2ccc(Cl)cc2)c1 | 9.0* | 43.9* | x | 26.6 | 11.0 | 31.5 | 7.6 | 4.9
Cc1csc(NC(=O)c2ccc[nH]c2=O)n1 | 9.1* | 12.8 | 8.6 | 20.8 | 17.6 | 24.6 | 13.4* | 9.8*
COc1cc2c(cc1OC)C(CSc1ccccc1C(=O)O)=NC(C)(C)C2 | 9.3* | 1.4 | x | 7.8 | -0.4 | -15.4 | 9.4* | 5.8*
Cc1n[nH]c(=S)n1/N=C/c1ccc(OCc2ccc(Cl)cc2Cl)cc1 | 12.7* | 21.9 | x | 58.6 | 18.2 | 33.6 | 0.1 | 2.6
Cc1ccc(-n2c(C)cc(-c3csc(N)n3)c2C)cc1 | 11.6* | -18.5 | x | -52.9 | 0.3 | 2.4 | -10.5 | -1.1
Cc1ccc(-c2csc(Nc3ccccn3)n2)cc1 | 1.0 | 1.7 | -58.6 | -9.7 | 11.0 | 32.7 | x | x
C[C@@H]1CN([C@@H](C)CO)C(=O)c2cc(C#CCN(C)C)cnc2O[C@H]1CN(C)C(=O)c1ccc(F)cc1 | x | x | 1.6 | x | x | x | x | x
Cc1cccc(NC(=S)N/N=C/c2ccc([N+](=O)[O-])s2)c1 | -7.0 | x | x | -50.5 | -30.6 | -32.7 | x | x
CO[C@H]1CN(C)C(=O)c2ccc(NC(=O)C3CCCC3)cc2OC[C@@H](C)N(C(C)=O)C[C@@H]1C | x | x | 1.9 | x | x | x | x | x
COc1ccc(Nc2c(-c3cc4ccccc4o3)nc3nc(C)cc(C)n23)cc1 | 8.6* | 14.6 | x | x | x | x | 0.2 | 1.5
COc1ccccc1NC(=O)Nc1ccc(S(=O)(=O)Nc2onc(C)c2C)cc1 | 8.2* | -1.7 | -6.4 | x | x | x | -1.1 | -0.1
CCCCC#Cc1ccccc1COC[B-](F)(F)F | 16.7* | -12.0 | x | x | x | x | 7.9* | 5.9*
SMILES | SMARCA2 activ | Wnt act | esBAF inh | MITF TRPM1 HTS | HSF1 inh | HSF-1 act | SMARCA2 act conf | GAL4-VP16 Luc
CC1(C(=O)OCc2cc(=O)n3cc(Br)ccc3n2)CC1(Cl)Cl (stereo unspecified) | 10.1* | 6.1 | 83.3* | u | x | x | 9.4* | 13.3*
CC(=O)Nc1ccc2c(c1)ncn2-c1ccccc1 | 11.6* | 0.7 | 25.5 | x | 11.7 | 38.2 | 15.7* | 7.3*
Clc1ccc(SCNc2ccccc2Cl)cc1 | -1.3 | 3.1 | 6.8 | -11.2 | 7.6 | 19.3 | x | x
COc1ccc(NC(=O)C[C@H]2C(=O)N(C3CCCCC3)C[C@@H]2CSC)cc1 | 8.3* | -2.0 | 2.5 | x | x | x | -1.9 | 1.3
O=C(O)/C=C/C(=O)c1ccc2c(c1)CCc1ccccc1-2 | 10.9* | 19.3 | 43.9* | -68.8 | 146.0 | 175.2* | 6.9 | 6.5*
N#C/C(=C\c1ccccc1[N+](=O)[O-])C(=O)NCc1ccccc1 | 0.7 | 11.1 | x | 3.2 | 5.9 | 31.3 | x | x
C=CCN=Cc1c(C)[nH]n(-c2ccccc2)c1=O | 8.5* | 18.4 | x | 39.8 | 5.6 | 15.8 | 0.6 | 6.2*
O=C1CCCC2=C1C(c1ccco1)Nc1ccc3ccccc3c12 (stereo unspecified) | 20.1* | x | 22.4 | -18.6 | 16.1 | 31.2 | 8.3* | 0.7
COc1cc(C(=O)OCC(=O)c2cc(C)n(CC3CCCO3)c2C)cc(OC)c1C (stereo unspecified) | -2.1 | -1.0 | 4.8 | 28.8 | x | x | x | x
Cc1ccc(C(=O)N2CCCC(C(F)(F)F)C2)cc1S(=O)(=O)N1CCOCC1 (stereo unspecified) | 8.0* | -2.6 | 0.1 | 1.3 | x | x | -0.8 | 0.0
O=C(/C=C/c1ccco1)Nc1cccnc1Cl | 9.3* | 36.3* | 10.8 | x | 11.9 | u | 6.3 | 6.8*
CO[C@@H]1CN(C)C(=O)c2cc(NC(=O)c3ccccc3)ccc2OC[C@H](C)N(CC2CC2)C[C@H]1C | x | x | 0.0 | x | x | x | x | x
Nc1nn(-c2ccccc2)c(N)c1N=Nc1ccccc1 | 14.6* | 26.0 | x | 31.4 | -26.5 | -33.5 | 7.4 | 26.7*
COc1ccc(-c2cn3cc(C(=O)NN)ccc3n2)cc1 | 11.2* | 11.6 | x | 40.2 | 20.0 | 12.0 | 8.8* | 5.4*
COC(=O)c1ccc2nc(NC(=O)CN3C(=O)CCC3=O)sc2c1 | 2.0 | 1.7 | 10.1 | -4.1 | 0.4 | 9.7 | x | x
O=C(CC(Sc1ccc(Br)cc1)C(=O)O)c1ccc(F)cc1 (stereo unspecified) | 8.6* | 0.4 | 7.0 | -5.8 | -5.8 | -27.5 | -1.1 | 0.8
Fc1ccccc1/C=C/c1ccc2ccccc2n1 | 4.1 | x | x | -24.9 | -25.0 | -12.8 | x | x

Bioassay records from PubChem BioAssay.
